Assay results as given in PubChem BioAssay.
The source made the active and inactive calls.

Tests used:
[1] = E. coli DRC41 culture turbidity changes, primary screen, E. coli filamentation inducer project, strain DRC41, OD650, 48 h (AID 1152);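 also: E. coli MC1000 strain DRC41 lacking acrAB efflux pump and sulA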; conditions: E. coli DRC41 (acrAB sulA), higher = more signal, called active from +8 up or from −8 down
[2] = small-molecule binders of probe aLefty1, primary screen, biochemical, small-molecule microarray, 635/667 nm fluorescence (AID 1153); conditions: higher = more signal;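 also: score merges spot fluorescence with signal-to-noise ratio from the scanned slide images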
[3] = PSAC antagonists in infected red cells, primary screen, cell-based, P. falciparum Indochina, OD700, 1 h (AID 1154); conditions: P. falciparum Indochina infected RBC osmotic lysis, higher = more signal, called active from +8 up or from −8 down
[4] = PSAC antagonists in infected red cells, primary screen, cell-based, P. falciparum Indochina, OD700, 2 h (AID 1155);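 also: lysis reports solute entry through the parasite surface anion channel PSAC; channel blockers reduce lysis of infected cells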; conditions: P. falciparum Indochina infected erythrocytes, osmotic lysis OD700; higher = more signal, called active from +8 up or from −8 down
[5] = osmotic lysis modulators in infected erythrocytes, primary screen, PSAC antagonist project, cell-based, P. falciparum Indochina, OD700, 3 h (AID 1156); conditions: higher = more signal, called active from +8 up or from −8 down
[6] = PSAC antagonists in infected red cells, primary screen, cell-based, P. falciparum Indochina, OD700, 18 h (AID 1157); conditions: P. falciparum Indochina infected erythrocytes, osmotic lysis OD700, 18 h; higher = more signal, called active from +8 up or from −8 down
[7] = modulators of S6 phosphorylation in cells, primary screen, cell-based, A549, cytoblot, luminescence, serum-stimulated (AID 1158); conditions: A549 phospho-S6 cytoblot, 5 h, higher = more signal;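 also: serum-stimulated A549 lung adenocarcinoma cells; signal is phosphorylated S6 detected by cytoblot immunostaining with HRP secondary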
[8] = target: NADPH oxidase 2 (Homo sapiens) (UniProt P04839); experiment: NOX2-dependent H2O2 signal modulators, primary screen, NOX inhibitor project, cell-based, HEK293-NOX2, PMA-stimulated, Amplex Red fluorescence (AID 1159); conditions: 45 min, higher = more signal, called active from +8 up or from −8 down; also: test concentration not given here
NADPH oxidase 2 (Homo sapiens), sequence (P04839 whole entry, looked up): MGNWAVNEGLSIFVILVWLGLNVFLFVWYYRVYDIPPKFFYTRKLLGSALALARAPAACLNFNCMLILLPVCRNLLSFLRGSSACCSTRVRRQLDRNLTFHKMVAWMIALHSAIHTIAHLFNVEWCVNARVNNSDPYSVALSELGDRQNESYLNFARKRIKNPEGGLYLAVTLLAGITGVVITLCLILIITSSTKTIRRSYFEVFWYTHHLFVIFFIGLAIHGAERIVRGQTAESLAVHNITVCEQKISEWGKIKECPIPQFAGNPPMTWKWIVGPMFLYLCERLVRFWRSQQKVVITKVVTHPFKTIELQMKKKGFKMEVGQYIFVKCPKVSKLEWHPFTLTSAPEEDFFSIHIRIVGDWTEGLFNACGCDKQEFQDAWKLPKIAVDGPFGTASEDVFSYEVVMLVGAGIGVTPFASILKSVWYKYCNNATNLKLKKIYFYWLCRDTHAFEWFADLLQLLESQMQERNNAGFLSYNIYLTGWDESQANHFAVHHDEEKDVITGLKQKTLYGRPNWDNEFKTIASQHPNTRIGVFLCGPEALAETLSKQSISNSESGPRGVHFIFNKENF

[9] = target: NADPH oxidase 4 (Homo sapiens) (UniProt Q9NPH5); experiment: NOX4-dependent H2O2 signal modulators, primary screen, NOX inhibitor project, cell-based, HEK293-NOX4, tetracycline-induced, Amplex Red fluorescence (AID 1160); conditions: 45 min, higher = more signal, called active from +8 up or from −8 down
NADPH oxidase 4 (Homo sapiens), sequence (Q9NPH5 whole entry, looked up): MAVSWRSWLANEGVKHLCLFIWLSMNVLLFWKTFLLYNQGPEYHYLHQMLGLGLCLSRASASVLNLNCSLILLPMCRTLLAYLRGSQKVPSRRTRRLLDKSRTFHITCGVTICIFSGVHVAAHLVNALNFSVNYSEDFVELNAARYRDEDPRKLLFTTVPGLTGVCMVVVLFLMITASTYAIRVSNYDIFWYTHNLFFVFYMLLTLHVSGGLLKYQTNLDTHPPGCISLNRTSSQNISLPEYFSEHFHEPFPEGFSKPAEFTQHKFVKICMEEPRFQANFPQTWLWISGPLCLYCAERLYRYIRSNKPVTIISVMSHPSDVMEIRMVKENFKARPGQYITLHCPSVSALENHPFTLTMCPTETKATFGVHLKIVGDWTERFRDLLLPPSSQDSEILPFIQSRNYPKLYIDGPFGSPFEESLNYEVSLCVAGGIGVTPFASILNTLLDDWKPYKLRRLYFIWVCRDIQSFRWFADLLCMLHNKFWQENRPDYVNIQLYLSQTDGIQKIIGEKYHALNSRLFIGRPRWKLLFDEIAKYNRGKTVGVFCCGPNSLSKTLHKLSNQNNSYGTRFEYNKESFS

[10] = target: NADPH oxidase 5 (Homo sapiens) (UniProt Q96PH1); experiment: NOX5-dependent H2O2 signal modulators, primary screen, NOX inhibitor project, cell-based, HEK293-NOX5, Amplex Red fluorescence (AID 1161); conditions: HEK293-NOX5, ionomycin, 45 min, higher = more signal
NADPH oxidase 5 (Homo sapiens), sequence (Q96PH1 whole entry, looked up): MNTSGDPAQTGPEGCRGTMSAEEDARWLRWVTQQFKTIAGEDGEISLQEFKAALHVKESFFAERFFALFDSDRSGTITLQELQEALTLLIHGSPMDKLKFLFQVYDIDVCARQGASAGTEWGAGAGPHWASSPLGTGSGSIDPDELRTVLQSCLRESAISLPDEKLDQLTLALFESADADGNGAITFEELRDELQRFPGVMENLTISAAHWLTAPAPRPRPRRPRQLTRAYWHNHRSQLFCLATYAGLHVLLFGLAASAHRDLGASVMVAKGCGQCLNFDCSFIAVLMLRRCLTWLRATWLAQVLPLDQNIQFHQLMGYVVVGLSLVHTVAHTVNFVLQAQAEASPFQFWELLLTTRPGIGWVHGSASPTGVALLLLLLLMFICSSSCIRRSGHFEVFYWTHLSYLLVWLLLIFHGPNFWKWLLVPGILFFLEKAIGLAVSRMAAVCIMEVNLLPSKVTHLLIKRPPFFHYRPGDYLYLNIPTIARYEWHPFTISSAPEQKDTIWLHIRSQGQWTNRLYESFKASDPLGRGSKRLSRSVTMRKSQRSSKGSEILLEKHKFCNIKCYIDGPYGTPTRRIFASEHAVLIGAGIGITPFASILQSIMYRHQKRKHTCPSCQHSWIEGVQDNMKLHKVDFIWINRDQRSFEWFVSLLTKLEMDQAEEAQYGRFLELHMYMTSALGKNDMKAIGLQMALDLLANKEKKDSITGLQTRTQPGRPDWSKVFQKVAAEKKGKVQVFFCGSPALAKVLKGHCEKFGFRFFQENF

[11] = A549 cell viability effects, profiling panel, calcein-AM fluorescence, 48 h, basal (AID 1162); conditions: higher = more signal; also: test concentration not given here
[12] = adipocyte viability effects, profiling panel, cell-based, 3T3-L1 adipocytes, calcein-AM fluorescence, 48 h, basal (AID 1163); conditions: 3T3-L1 adipocytes viability, higher = more signal; also: test concentration not given here
[13] = HepG2 cell viability effects, profiling panel, calcein-AM fluorescence, 48 h, basal (AID 1164); conditions: higher = more signal; also: test concentration not given here
[14] = MM1S cell viability effects, profiling panel, calcein-AM fluorescence, 48 h, basal (AID 1165); conditions: higher = more signal;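 also: viability of MM1S multiple myeloma cells under basal unstimulated conditions; test concentration not given here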
[15] = basal RPMI8226 viability, no added stimulus, profiling panel, cell-based, calcein-AM fluorescence, 48 h, PK04 Diversity Set (AID 1166); conditions: RPMI8226 myeloma viability, higher = more signal;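 also: cells grown under basal conditions without added stimulus; test concentration not given here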
[16] = basal HepG2 mitochondrial membrane potential changes, profiling panel, cell-based, JC-1 fluorescence, 24 h, 100 nL compound (AID 1167); conditions: higher = more signal; also: test concentration not given here
[17] = basal 3T3-L1 adipocyte mitochondrial potential changes, profiling panel, cell-based, JC-1 fluorescence, 3T3-L1 adipocytes, 24 h, 100 nL compound (AID 1168); conditions: JC-1 mitochondrial fluorescence, higher = more signal, called active from +8 up or from −8 down; also: test concentration not given here
[18] = basal RPMI8226 mitochondrial membrane potential changes, profiling panel, cell-based, JC-1 fluorescence, 24 h, 100 nL compound (AID 1169); conditions: RPMI8226 myeloma, JC-1 mitochondrial potential fluorescence, higher = more signal; also: test concentration not given here
[19] = basal MM1S mitochondrial membrane potential changes, profiling panel, cell-based, JC-1 fluorescence, 24 h, 100 nL compound (AID 1170); conditions: higher = more signal; also: test concentration not given here
[20] = A549 lung cancer cell viability effects, profiling panel, resazurin fluorescence, 24 h, PK04 Diversity Set (AID 1171); conditions: higher = more signal, called active from +8 up or from −8 down; also: test concentration not given here

Structure (SMILES) | z-score [1] | composite z-score [2] | z-score [3] | z-score [4] | z-score [5] | z-score [6] | z-score [7] | z-score [8] | z-score [9] | z-score [10] | z-score [11] | z-score [12] | z-score [13] | z-score [14] | z-score [15] | z-score [16] | z-score [17] | z-score [18] | z-score [19] | z-score [20]
C#C[C@@H](CC)O[Si](C#Cc1ccc(Oc2ccccc2)cc1)(C(C)C)C(C)C | -0.49 (inactive) | 0.0404 | 0.788 (inactive) | 1.4 (inactive) | -1.4 (inactive) | 0.335 (inactive) | -0.724 | 0.278 (inactive) | -0.366 (inactive) | -1.51 | -2.96 | -1.01 | -2.63 | -2.97 | -4.2 | -2.29 | -0.068 (inactive) | -0.291 | -1.11 | -0.936 (inactive)
CC(C)CON=C1[C@H]2CCn3c(=O)n(-c4ccccc4)c(=O)n3[C@H]2[C@H](O)[C@@H]2O[C@H]12 | 0.424 (inactive) | -0.105 | 0.175 (inactive) | -0.2 (inactive) | 0.0794 (inactive) | 0.0344 (inactive) | 0.0305 | -5.13 (inactive) | 0.018 (inactive) | 0.407 | -0.464 | 0.322 | 0.332 | 0.456 | -1.2 | -0.174 | -0.0969 (inactive) | -0.385 | -0.209 | -0.829 (inactive)
COCCOC(=O)N1C(=O)[C@@]2(c3cc(C#CCNC(N)=O)ccc31)[C@H](c1ccccc1OCCO)N1[C@H](c3ccccc3)[C@H](c3ccccc3)OC(=O)[C@H]1[C@@H]2C(=O)N1CCN(c2ncccn2)CC1 | 0.981 (inactive) | 0.15 | 2.11 (inactive) | -0.313 (inactive) | 0.793 (inactive) | -2.06 (inactive) | 2.82 | 1.63 (inactive) | 1.09 (inactive) | -0.814 | 0.0249 | 0.457 | 1.37 | 0.541 | 1.12 | -1.76 | 0.856 (inactive) | -0.847 | -0.859 | -1.27 (inactive)
CC(C)=CCCC(C)=CCON=C1C[C@@H](O)[C@@H](O)[C@@H]2[C@@H]3C(=O)N(C[C@@H]4CCCO4)C(=O)[C@@H]3CC[C@@H]12 | 0.381 (inactive) | 0.0371 | 1.53 (inactive) | 0.767 (inactive) | 0.369 (inactive) | 0.549 (inactive) | -0.622 | 0.752 (inactive) | 0.604 (inactive) | 0.0838 | 0.113 | -0.833 | -0.315 | 0.182 | -0.0114 | -1.31 | 0.729 (inactive) | -0.495 | -0.761 | 0.0805 (inactive)
CCCNC(=O)[C@@H]1c2ccccc2C(=O)N(Cc2ccccc2Cl)[C@H]1c1ccc(CO)cc1 | 2.47 (inactive) | 0.227 | 1.8 (inactive) | 0.0323 (inactive) | 0.621 (inactive) | -0.505 (inactive) | 0.335 | -0.988 (inactive) | 0.601 (inactive) | -0.33 | 2.5 | 1.42 | 2.37 | -0.138 | 1.23 | 3.3 | 0.0089 (inactive) | 0.325 | 0.661 | 2.06 (inactive)
O=C1[C@H]2[C@H]3[C@H](O)[C@H](O)CC(=NOCc4ccccc4)[C@H]3CC[C@H]2C(=O)N1c1ccc(F)cc1F | -0.139 (inactive) | -0.761 | 9.01 (active) | 1.42 (inactive) | 0.155 (inactive) | -0.304 (inactive) | -0.392 | -4.97 (inactive) | 0.187 (inactive) | -0.471 | 0.213 | 0.118 | -0.196 | 0.772 | 0.471 | 0.577 | 0.918 (inactive) | 0.305 | -0.801 | -0.0399 (inactive)
COCCOC(=O)N1C(=O)[C@@]2(c3cc(C#CCNC(N)=O)ccc31)[C@H](c1ccc(O)cc1)N1[C@H](c3ccccc3)[C@H](c3ccccc3)OC(=O)[C@H]1[C@@H]2C(=O)N1CCCCCCC1 | 0.455 (inactive) | -0.0779 | 1.04 (inactive) | 0.656 (inactive) | -0.0303 (inactive) | 0.411 (inactive) | 0.0352 | 1.49 (inactive) | -1.04 (inactive) | 1.48 | -0.55 | 0.012 | -0.49 | -0.441 | 0.0294 | -1.85 | -0.731 (inactive) | 0.399 | 0.298 | 0.215 (inactive)
CCN1C(=O)[C@H]2[C@H]3[C@H](O)[C@H](O)CC(=NOC(C)CN4CCCCc5nc(C)c(C)cc54)[C@@H]3CC[C@H]2C1=O (stereo not given in full) | 0.803 (inactive) | -0.106 | 0.29 (inactive) | 0.15 (inactive) | 0.363 (inactive) | 0.317 (inactive) | -0.518 | -0.588 (inactive) | -0.245 (inactive) | -0.239 | -0.421 | 0.111 | 0.503 | 0.0768 | 0.173 | -0.214 | -1.21 (inactive) | -0.232 | -0.0499 | -0.378 (inactive)
CCN(CC)c1ccc(N2CC=CC34O[C@@H]5/C=C\CCC(C)OC(=O)C5[C@H]3C(=O)N(CCCO)[C@@H]4C2=O)cc1 (stereo not given in full) | -0.074 (inactive) | -0.191 | 1.43 (inactive) | -0.223 (inactive) | -0.0086 (inactive) | -0.18 (inactive) | -0.473 | 0.056 (inactive) | -1.51 (inactive) | 0.975 | 0.28 | 0.782 | 0.109 | 1.09 | 0.264 | -0.356 | 0.0214 (inactive) | -0.245 | 1.18 | -0.38 (inactive)
COCCOC(=O)N1C(=O)[C@@]2(c3cc(C#CC4(O)CCCCCC4)ccc31)[C@H](c1ccc(OCCO)cc1)N1[C@H](c3ccccc3)[C@H](c3ccccc3)OC(=O)[C@H]1[C@@H]2C(=O)NC[C@H](O)c1ccccc1 | 1.02 (inactive) | 0.43 | 2.18 (inactive) | 0.524 (inactive) | 0.735 (inactive) | -0.494 (inactive) | 1.47 | 1.79 (inactive) | 0.858 (inactive) | -1.31 | 0.358 | 1.62 | -0.063 | -1.25 | -1.84 | -1.67 | 0.0493 (inactive) | -0.924 | -1.47 | 0.702 (inactive)
COC(=O)c1c(CC[C@@H](CO)NC(=O)N[C@H](Cc2ccccc2)Cn2cc(-c3ccccc3N)nn2)oc(C(C)=O)c1C(=O)OC | 0.144 (inactive) | 0.5 | 29.7 (active) | 15.5 (active) | 0.845 (inactive) | 1.73 (inactive) | 0.211 | -2.69 (inactive) | 0.681 (inactive) | 1.74 | 0.238 | 0.475 | 0.169 | -0.0234 | 0.229 | -0.864 | -0.474 (inactive) | -0.415 | 0.65 | -0.0935 (inactive)
COC(=O)[C@H]1COC(c2ccc(OCCCO)cc2)=N1 | -0.13 (inactive) | 0.245 | 22.4 (active) | 5.33 (inactive) | 0.0031 (inactive) | 0.642 (inactive) | -0.0797 | -0.257 (inactive) | 0.172 (inactive) | -0.663 | -0.283 | 0.568 | -0.344 | 0.0072 | -0.231 | -0.371 | 0.203 (inactive) | -0.16 | 1.23 | 0.0759 (inactive)
CO[C@H]1COC(=O)[C@H](C)NC(=O)[C@@H](C)COC(=O)CC=C[C@@H]1C | 0.66 (inactive) | -0.251 | 0.945 (inactive) | 0.54 (inactive) | 0.795 (inactive) | 0.465 (inactive) | 0.0768 | -0.835 (inactive) | 0.412 (inactive) | 0.193 | -0.0101 | 0.0176 | -0.368 | -0.303 | 0.693 | -0.176 | -1.32 (inactive) | -0.282 | -0.863 | -0.162 (inactive)
C[C@H](c1ccccc1)N1C(=O)[C@H]2[C@H]3[C@H](O)[C@H](O)CC(=O)[C@@H]3CC[C@H]2C1=O | -0.228 (inactive) | 0.173 | 0.12 (inactive) | 0.321 (inactive) | 0.151 (inactive) | -0.12 (inactive) | -0.448 | 0.292 (inactive) | -0.112 (inactive) | -0.092 | -0.311 | -0.0863 | -0.254 | -0.0752 | 0.299 | 0.032 | -0.239 (inactive) | -0.0521 | 0.25 | -0.164 (inactive)
C=CC[C@@H]1C=C[C@H](ON=Cc2ccc(C(=O)N3[C@H](c4ccc(C)cc4)[C@@H](C)CC[C@H]3C(=O)OC)cc2)[C@@H](CO)O1 | 0.69 (inactive) | -0.0945 | 2.78 (inactive) | 0.852 (inactive) | -0.273 (inactive) | 0.637 (inactive) | -1.15 | -0.428 (inactive) | 0.569 (inactive) | -0.0942 | 0.319 | -0.361 | -0.431 | -0.581 | -1.4 | -1.67 | -0.0052 (inactive) | 0.634 | -0.434 | -0.299 (inactive)
